Experimental data published in paper PMC7819943, “Rice protein-binding microarrays: a tool to detect cis-acting elements near promoter regions in rice”.
The full ranking holds about 68,000 sequences; the median of “fluorescence intensity (a.u.)” is about 9,100, and the highest 2% start at about 16,000. Many of the other results were omitted from the sample, so the highest values are more common in it than they were.

target: OsWRKY34 (Oryza sativa, UniProt Q0JBA9 1-250); experiment: protein-binding microarray (RPBM); PBS, 2% BSA, 51.3 ng/ul salmon testes DNA, 50 uM zinc acetate, 200 nM TF, 25 C, 1 h; high values mean tight binding; settings: protein: recombinant; tags: N-terminal polyhistidine and DsRed monomer fusion (pET32a); label: CyDye5-dUTP incorporated in the synthesized complementary strand; 3' TTTTT single-stranded linker to array surface; dsDNA, one strand shown
In short: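 An Axon 4000B scanner gave the binding signal as per-feature fluorescence intensity in arbitrary units. This followed washing of a custom Agilent array that had been incubated for 1 h at 25 °C with 200 nM protein in PBS, 2% BSA, salmon testes DNA and 50 µM zinc acetate. The proteins were transcription factors fused at the N-terminus to polyhistidine and DsRed, expressed in E. coli BL21-CodonPlus and purified on Ni–NTA.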

Chain of OsWRKY34 (Q0JBA9 entry or part of it): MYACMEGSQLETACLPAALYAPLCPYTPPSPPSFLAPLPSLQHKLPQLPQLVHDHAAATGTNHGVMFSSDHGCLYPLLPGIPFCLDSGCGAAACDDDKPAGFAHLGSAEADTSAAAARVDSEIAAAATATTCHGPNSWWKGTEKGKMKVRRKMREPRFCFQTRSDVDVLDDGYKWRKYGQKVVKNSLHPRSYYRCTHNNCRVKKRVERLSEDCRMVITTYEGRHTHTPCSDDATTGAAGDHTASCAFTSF

Sequence	binding signal
GCTAGATTGGATAAGGAGGGGAGGAGGGTGGAGGGGAGGGCGGAGTCACCTAGTGCAG	22700 fluorescence intensity (a.u.)
AGATGTTTCCGCTGATACTTTGATACGTCGTCCTTATTTGCGGAGTCACCTAGTGCAG	10800 fluorescence intensity (a.u.)
GTTTGTGGTTCAGTTTTTGTCCCCATGGGTCTCTTAGCGGCGGAGTCACCTAGTGCAG	9120 fluorescence intensity (a.u.)
AGCCGATCAGCTTCCAGCTCTTCATCCCAGCTTGCATCGTCGGAGTCACCTAGTGCAG	9300 fluorescence intensity (a.u.)
TCAAAGGTTGGTTTGATTTGTTGCTATTTGTTGGTTTGATCGGAGTCACCTAGTGCAG	8630 fluorescence intensity (a.u.)
GCAATTTTTTACGCCCACACGACTGTCCGAGAGCAATATGCGGAGTCACCTAGTGCAG	8170 fluorescence intensity (a.u.)
CCATCGTTTCTCCCCGACGCCCTCGCCATCCTCCTCGCCACGGAGTCACCTAGTGCAG	10500 fluorescence intensity (a.u.)
GCTGTACCAGTACTGACCGGGGTGGGGTGGCGGGAGCGGACGGAGTCACCTAGTGCAG	14600 fluorescence intensity (a.u.)
TTCTACTTCTACACCTCGCAATGAAAAAAACAAATTTGACCGGAGTCACCTAGTGCAG	8060 fluorescence intensity (a.u.)
ACTCCCTCCGTTTCAAAATGTTTGACACCGTTGACTTTTTCGGAGTCACCTAGTGCAG	18500 fluorescence intensity (a.u.)
CCGCCGCCATCAAGTCCGCCATCATGACCACCGGTGAGAACGGAGTCACCTAGTGCAG	8490 fluorescence intensity (a.u.)
TCACCATCTCGACTCAGCCAATCCATTTCTAAATTTTATACGGAGTCACCTAGTGCAG	8690 fluorescence intensity (a.u.)
GATTTCTTTGTTGATTTTATTGGTTTTCTCCTAATCTTGCCGGAGTCACCTAGTGCAG	8820 fluorescence intensity (a.u.)
TCAATTATTCAGGGTTTCTTCTGGTTCTTGTCTCGCCATGCGGAGTCACCTAGTGCAG	8630 fluorescence intensity (a.u.)
CCCCGCTCGCGGCCCGGTCGCGCCAAACATCGTCCGACTCCGGAGTCACCTAGTGCAG	9010 fluorescence intensity (a.u.)
GATAGGGTTAGGGATGGATAGGGTTTCCTTGAGGGTAGTTCGGAGTCACCTAGTGCAG	16400 fluorescence intensity (a.u.)
GCCTCCATCCACCTCGCCCATCCCTACACTCTACTACTCCCGGAGTCACCTAGTGCAG	8670 fluorescence intensity (a.u.)
CCCATCAACCGCCAAAGACTTCCCGCGCGCGTCTACATATCGGAGTCACCTAGTGCAG	8450 fluorescence intensity (a.u.)
AGAGGGATGGGTGTGGGCAGCGGTGGGCGGTAAGGCACCACGGAGTCACCTAGTGCAG	9360 fluorescence intensity (a.u.)
ACGACAAGAACCACCTCTCTCTCTCTCTCTCACTGTCCACCGGAGTCACCTAGTGCAG	9040 fluorescence intensity (a.u.)
TATTTTTGGGTTGGGTTTGGGTTGGGTTGGGTCGAGTTGGCGGAGTCACCTAGTGCAG	26100 fluorescence intensity (a.u.)
CGCGCTCTGCATGTCGGTCCGTCAACTTGATCGCGATTCTCGGAGTCACCTAGTGCAG	8590 fluorescence intensity (a.u.)
TGGTTCTTGCTCTTGTTCTTGCTGCTGCTGCTTTTGCTCTCGGAGTCACCTAGTGCAG	9380 fluorescence intensity (a.u.)
GGCCTAATTATTGCCTTAATTTTTCTCTTTGGTTTTCTCACGGAGTCACCTAGTGCAG	9070 fluorescence intensity (a.u.)
ATTCAACACTTTTAAAATATTTTGATTGCGGTTTCTTTTACGGAGTCACCTAGTGCAG	9530 fluorescence intensity (a.u.)
TTTGACGTTTTTTCTCGCTGCTATTATCTCCAGGGTGGGGCGGAGTCACCTAGTGCAG	17200 fluorescence intensity (a.u.)
CTGTATCCCCATTCGCTGTCAAAATTCAATTCACTGTCTTCGGAGTCACCTAGTGCAG	9640 fluorescence intensity (a.u.)
TAATAAGTGAGACCAAATATTGATTGTGTAGTATATATTTCGGAGTCACCTAGTGCAG	8670 fluorescence intensity (a.u.)
TTCTATTTTACCTCTCGTCTCTCTCCTCGCGGTCGCTTCTCGGAGTCACCTAGTGCAG	12800 fluorescence intensity (a.u.)
